The values below come from PubChem BioAssay AID1240 (Sanford-Burnham Center for Chemical Genomics, 2008).

Screen size: about 50,000 compounds; about 800 (1.6%) showed an effect of 50% or more. Many of the other results were omitted from the sample, so strong results are more common in it than they were.

Sequence of Bcl-2-like protein 10 (Homo sapiens) (Q9HD36 whole entry, looked up): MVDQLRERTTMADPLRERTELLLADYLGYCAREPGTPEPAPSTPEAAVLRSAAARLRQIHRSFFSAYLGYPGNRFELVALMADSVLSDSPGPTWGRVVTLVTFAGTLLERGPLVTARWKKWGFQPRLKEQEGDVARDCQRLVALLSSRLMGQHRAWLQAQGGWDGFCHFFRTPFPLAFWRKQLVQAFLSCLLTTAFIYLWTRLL

The assay addresses Bcl-2-like protein 10 (Homo sapiens) (UniProt Q9HD36). As to the kind of experiment: Phenotype converters, Bcl-B/TR3 peptide binding displacement, primary biochemical FP (AID 1240).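 Note: 0% = Bcl-B with tracer peptide and DMSO and 100% = tracer peptide lacking Bcl-B.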 The following applies: GST-Bcl-B / FITC-TR3 peptide fluorescence polarization; stronger effect = higher value; compound at 3.75 mg/L. (In general: Fluorescence polarisation rises when a labelled molecule tumbles more slowly, as on binding a larger partner.)
Take `Cc1ccc(/C=C2\SC(=S)N(CCC(=O)Nc3nccs3)C2=O)cc1`: the displacement was 19.4%.
In the case of `CCn1c2c(c3cc(C4CCCCC4)ccc31)CCCC2O` (stereo not given) it was 2.5%.
To `COc1cc(/C=C(\C#N)c2nc3ccc(C)cc3[nH]2)cc(OC)c1O` belongs -65.6%.
In the case of `COc1ccccc1OCCn1cc(C=C2C(=O)N(C)C(=O)N(C)C2=O)c2ccccc21` it was 3.5%.
With `Cc1cc(/C=C2\C(=O)NC(=O)N(c3ccccc3)C2=O)c(C)n1-c1cccc([N+](=O)[O-])c1`, the displacement came out at 9.1%.
`COc1ccc(/C(N)=N/OC(=O)c2ccc(Cl)cc2)cc1`: the displacement turned out to be 83.7%.
In the case of `NC(=O)c1cccc(N=Cc2cc(Cl)cc(Cl)c2O)c1` it was 145%; in that of `CCCCOc1ccc(C(=O)Nc2ccc(-c3nc4ncccc4o3)cc2)cc1`, 10.6%; in that of `CCOc1ccc(Nc2cc(=O)n(C)c(=O)n2C)cc1`, -4.6%.
In the case of `COC(=O)c1ccc(NC(=S)NC(=O)/C=C/c2ccc(Br)cc2)cc1` it was 13.2%; in that of `O=C(Nc1ccccc1C(=O)N=Nc1c(O)[nH]c2ccc([N+](=O)[O-])cc12)c1ccccc1`, -1.3%.
To `O=C(Cn1cc(/C=C2/C(=O)NC(=O)N(c3cccc(Cl)c3)C2=O)c2ccccc21)Nc1ccccc1` belongs 94.7%; to `O=[N+]([O-])c1ccc(N2CCOCC2)cc1NC1CC1`, 4%.
For the compound `O=C(O)c1cccc(N(CCO)CCO)c1`, the displacement is 6%.
In the case of `CCOC(=O)C1=C(C)NC(=O)NC1c1cc(OC)c(OC)c(OC)c1` (stereo not given) it was 9.3%; in that of `COc1nccnc1NS(=O)(=O)c1ccc(NC(=S)NC(=O)c2ccc(F)c(F)c2)cc1`, 6.6%; in that of `CCOC(=O)C1=C(C)N=c2s/c(=C\c3ccc(C(=O)O)cc3)c(=O)n2C1c1ccc(OC)c(OC)c1` (stereo not given), -22.8%.
In the case of `Cc1cccc(-c2noc(-c3ccc(Br)cc3)n2)c1` it was -1.7%; in that of `CCOC(=O)C1=C(C)N=c2s/c(=C\c3ccc(I)cc3)c(=O)n2C1c1ccc(OC)c(OC)c1` (stereo not given), 111%.
For the compound `O=C1/C(=C/c2ccc3c(c2)OCO3)SC(=S)N1Cc1ccco1`, the displacement was determined as 94.5%.
For the compound `COc1cc(/C=C2\N=C(c3ccccc3)OC2=O)cc(Br)c1OCc1c(C)no[n+]1[O-]`, the displacement is -1.1%.
As for `COc1cc(NC(=O)c2ccc(-c3ccccc3[N+](=O)[O-])o2)ccc1NC(=O)c1ccco1`, the displacement is 7.1%.
`Cc1ccc(C(=O)O)cc1N1C(=O)c2ccc(C(=O)O)cc2C1=O`: the displacement is 6.5%.
`COc1ccccc1C/C(N)=N/OC(=O)c1ccc(I)cc1`: the displacement was 10.8%.
To `Cc1ccc(S(=O)(=O)N/N=C/c2ccc(-c3ccc([N+](=O)[O-])cc3Br)o2)cc1` belongs 2.5%.
Turning to `N#C/C(=C/c1ccc(-c2ccc(S(N)(=O)=O)cc2)o1)C(=O)Nc1ccccc1`, the displacement was -0.4%.
For `COc1ccccc1C=C1C(=O)c2ccccc2C1=O`, the displacement amounted to 11.5%.
Regarding `COc1ccc(Br)cc1C(=O)Nc1ccc(C)cc1[N+](=O)[O-]`, the displacement stood at 27.4%.
Regarding `Cc1cccc(C(=O)Oc2ccc(/C=C3/N=C(c4ccccc4)OC3=O)cc2)c1`, the displacement amounted to 0.5%.
In the case of `CCOc1cc(/C=C2\Sc3ccccc3C2=O)ccc1OC` it was 0.2%; in that of `COc1ccc(CCNC(=O)C(=O)Nc2ccc3c(c2)OCCO3)cc1OC`, 3.4%.
In the case of `Cc1ccc(-c2nc3cc(Cl)ccc3o2)cc1NC(=O)/C=C/c1cccc([N+](=O)[O-])c1` it was -18.8%.
Turning to `CCOC(=O)C1=C(C)N=c2s/c(=C\c3ccc(O)c(OC)c3)c(=O)n2C1c1ccc(N(C)C)cc1` (stereo not given), the displacement amounted to -13.9%.
Take `CCOC(=O)C1=C(C)N=c2s/c(=C\c3cccc(OC)c3O)c(=O)n2C1c1ccccc1` (stereo not given): the displacement is -0.2%.
For `COc1ccc(/C=N/NC(=O)c2ccoc2C)c(OC)c1OC`, the displacement was determined as -4.5%.
For `COc1ccc(-c2ccc(/C=C/c3cc(C(F)(F)F)[nH]c(=O)n3)o2)c([N+](=O)[O-])c1`, the displacement stood at 78.8%.
In the case of `COc1ccc(Br)cc1/C=C/C(=O)Nc1nc2ccc(C)cc2s1` it was -22.6%; in that of `Cc1cccc(NC(=O)CCCN2C(=O)c3cccc4cccc(c34)C2=O)n1`, 0.6%.
As for `O=C(N/N=C/c1ccc(Cl)cc1)c1ccc(O)cc1`, the displacement came out at -1.1%.
To `COc1ccc(-n2nc3cc(C)c(NC(=O)c4cccnc4)cc3n2)cc1` belongs 5.1%.
To `O=C(Nc1cc(Br)cc2cccnc12)c1ccc(Cl)cc1` belongs -7.2%; to `C=CCN1C(=O)/C(=C\c2ccc(C(=O)OC)cc2)C(C(=O)OC)=C1C`, -14.5%.
In the case of `Cc1ccc(NC(=O)/C=C/C(=O)c2ccccc2)cc1` it was 54.6%.
As to `COc1cc(C2/C(=C(\O)c3ccc(F)cc3)C(=O)C(=O)N2c2nncs2)ccc1O` (stereo not given), the displacement is 8.3%.
To `COC(=O)c1cc(Nc2nc3ccccc3nc2NS(=O)(=O)c2ccccc2)ccc1Cl` belongs 158%; to `CCOC(=O)c1c(NC(=O)C2CCCO2)sc(C(=O)N(CC)CC)c1C` (stereo not given), -4%; to `Cc1cc(Cl)ccc1NC(=O)C(=O)N/N=C/c1ccccc1F`, 4.5%.
In the case of `COc1ccccc1NC(=O)N1CCOCC1` it was -6.8%; in that of `CN(C)c1ccc(NC(=O)c2ccc(Br)cc2)cc1`, 48.8%; in that of `COc1cc(CN=Cc2c(O)n(-c3cc(OC)ccc3OC)c(=O)[nH]c2=O)cc(OC)c1`, 1.6%.
Take `Cc1cc(N2C(=O)NC(=O)/C(=C\c3ccc(N4CCCCC4)o3)C2=O)ccc1Br`: the displacement stood at 55.5%.
Take `O=C(c1nn2c(C(F)(F)F)cc(-c3ccccc3)nc2c1Cl)N1CCCC1`: the displacement is 22.7%.
As for `COc1cccc(-c2nnc(NC(=O)/C=C/c3ccccc3)s2)c1`, the displacement came to 51.4%.
`O=C1C2ON(c3ccccc3)C(c3ccco3)C2C(=O)N1c1ccc(N2CCOCC2)cc1` (stereo not given): the displacement stood at 2.3%.
Regarding `CCOc1cc(/C=C2\SC(=S)NC2=O)ccc1OC(C)=O`, the displacement is 12%.
To `CCOCCOC(=O)C1=C(C)NC2=C(C(=O)CC(C)(C)C2)C1c1cccc(Cl)c1Cl` (stereo not given) belongs 3.1%; to `CC(=O)Nc1ccc(I)cc1C`, -5%; to `Cc1cc(C)c(C(=O)/C(=C/c2ccc(I)cc2)c2ccccc2)c(=O)[nH]1`, -1.1%.
To `CCOc1ccc(/C=C2/SC(=S)N(CN3CCOCC3)C2=O)cc1` belongs 8.8%; to `Cc1cc(NCCCN(C)C)n2c(nc3ccccc32)c1C#N`, -13.5%.
To `C=CCc1cccc2cc(C(=O)Nc3ccc(OCC)cc3)c(=O)oc12` belongs 53.1%.
For the compound `NNC(=O)COc1ccc2c(c1Br)CCCC2`, the displacement is -25.1%.
To `Cc1ccccc1OCCOc1cccc(/C=C2/SC(=S)N(C)C2=O)c1` belongs 1.2%; to `CCOc1ccc(C(=O)Nc2cccc(C(C)=O)c2)cc1`, 9%.
To `COc1ccc(/C=C2/SC(=O)N(CC(=O)Nc3ccc(C)c(C)c3)C2=O)cc1OC` belongs 67%.
